Measurements: PubChem BioAssay AID463173 (ICCB-Longwood Screening Facility, Harvard Medical School, 2010)
In all, about 52,000 compounds went through this assay and about 1,700 (3.3%) were called active. Rule as the data show it: active = survival mostly below about 52% (no sharp cut-off); inactive = mostly above about 56%. This excerpt belongs to a sample that is enriched for actives.

tested on: Wild type; experiment: growth inhibition of S. aureus wild type versus tarO mutant, primary screen, teichoic acid synthesis inhibitors, RN4220, OD600 (AID 463173); details: S. aureus RN4220 wild type/DeltatarO growth, OD600, 18 h, active compounds read low, screened at 18.75 µg/mL (by protocol)

| Compound | survival |
| --- | --- |
| Cc1cc(O)c(C(=O)c2cnc3c(c2)COc2ccccc2-3)cc1Cl | 64% (inactive) |
| Cc1oc(-c2ccc(Cl)cc2)nc1CS(=O)CC(=O)N1CCN(c2cccc(C(F)(F)F)c2)CC1 (stereo unspecified) | 80% (inactive) |
| CCCN1CCN(c2cc3c(cc2F)c(=O)c(S(=O)(=O)c2ccc(CC)cc2)cn3CC)CC1 | 70% (inactive) |
| CN(C)C(=O)c1c(NC(=O)c2ccccc2F)sc2c1CCCC2 | 82% (inactive) |
| CCCOC(=O)c1ccc(Nc2nc3ccccc3nc2-n2nc(C)cc2C)cc1 | 32% (inactive) |
| COc1cc(Cl)c(C)cc1NC(=O)CNC(=O)Cn1ccc2ccccc2c1=O | 65% (inactive) |
| COc1ccc(-c2nnc(SCC(=O)Nc3cccc(C(F)(F)F)c3)s2)cc1 | 99% (inactive) |
| COc1ccc(CNS(=O)(=O)c2ccc(C(=O)N(C)C)s2)cc1 | 87% (inactive) |
| CC1CCN(S(=O)(=O)c2ccc3c(c2)c(=O)c(C(=O)N2CCN(c4cccc(Cl)c4)CC2)cn3C)CC1 | 94% (inactive) |
| Cc1cccc(NC(=O)c2sc3cccc(Cl)c3c2Cl)c1 | 6% (active) |
| CCCN1CCN(C(=O)Cn2ncc3c4ccccc4n(Cc4cccc(Cl)c4)c3c2=O)CC1 | 80% (inactive) |
| C=CCc1cccc2cc(-c3nc4ccc(C)cc4[nH]3)c(=O)oc12 | -3% (active) |
| Cc1cc(C)n(-c2nc3cc(Cl)ccc3nc2N2CCN(c3cccc(C)c3C)CC2)n1 | -1% (active) |
| Cc1ccccc1Cn1c(=O)n(CCCCC(=O)NCCc2ccccc2)c(=O)c2ccccc21 | 103% (inactive) |
| CCn1nc(C)c2c(-c3ccccc3)cc(=O)n(C(C)C(=O)Nc3ccc(OC)c(OC)c3)c21 (stereo unspecified) | 59% (inactive) |
| CCOC(=O)c1cnc2cc(C(F)(F)F)ccc2c1Nc1cc(C)ccc1OC | 67% (inactive) |
| CCOc1ccccc1NC(=O)C(CC)n1c(C(=O)OC)cc2occc21 (stereo unspecified) | 0% (active) |
| O=C(NCCSCc1c(F)cccc1Cl)C1CCN(S(=O)(=O)Cc2ccccc2)CC1 | 87% (inactive) |
| O=C(COc1ccccc1Cl)OCc1cc(=O)n2nc(C3CCCCC3)sc2n1 | 71% (inactive) |
| C=Cc1ccc(Cn2c(=O)n(-c3cccc(Cl)c3)c(=O)c3c4c(sc32)CN(C(C)=O)CC4)cc1 | 81% (inactive) |
| C=CCc1ccccc1OCCn1c(C2CC(=O)N(Cc3ccc(F)cc3)C2)nc2ccccc21 (stereo unspecified) | -16% (active) |
| Cc1cc(C)c(NC(=O)c2sc3nc(C)cc(C)c3c2N)c(C)c1 | 73% (inactive) |
| CCOc1ccc(S(=O)(=O)NCC(c2ccc(N(C)C)cc2)N2CCc3ccccc32)cc1 (stereo unspecified) | 22% (inactive) |
| Cc1cc(-n2c(C)nc3ccccc3c2=O)ccc1NC(=O)c1ccc([N+](=O)[O-])cc1 | 82% (inactive) |

| Compound | survival |
| --- | --- |
| COC(=O)C1CCN(S(=O)(=O)c2cc3c4c(c2)C(C)C(=O)N4CCC3)CC1 (stereo unspecified) | 125% (inactive) |
| COCCN1C(=O)c2[nH]nc(-c3cc(C)ccc3O)c2C1c1ccc(C(C)C)cc1 (stereo unspecified) | 11% (active) |
| Cc1cc(N2CCCCC2)nc2ccc(NC(=O)c3cccc(F)c3)cc12 | 46% (inactive) |
| Cc1ccc(NC(=O)c2cc(S(=O)(=O)N3CCC4(CC3)OCCO4)ccc2F)cc1Cl | 87% (inactive) |
| O=C(c1cc(-c2cccc(Cl)c2)on1)N1CCCCC1 | 66% (inactive) |
| O=C(CCN1CCCCC1)Nc1ccccc1 | 110% (inactive) |
| O=C(Nc1ccccc1C(=O)OCc1cc(=O)n2c3c(sc2n1)CCCC3)c1ccccc1 | 94% (inactive) |
| Cc1nn(C)c(C)c1S(=O)(=O)N(CC(=O)NCCc1ccccc1)c1ccc(C(C)C)cc1 | 86% (inactive) |
| CC(C)CCNC(=O)CCCN1C(=O)c2ccccc2Sc2ncccc21 | 85% (inactive) |
| O=C1CCCc2c1cc(C(=O)Nc1ccc(Cl)cn1)c(=O)n2-c1ccccc1 | 110% (inactive) |
| CCOc1ccccc1NC(=O)c1ccc(F)c(S(=O)(=O)N2CCN(c3ccc(F)cc3)CC2)c1 | 60% (inactive) |
| CCCCN1C(=O)C(O)(c2c(C)[nH]c3ccccc23)c2cc(Br)ccc21 (stereo unspecified) | 36% (inactive) |
| COc1cc(NC(=O)C(CCS(C)(=O)=O)N2Cc3ccccc3C2=O)cc(OC)c1OC (stereo unspecified) | 14% (active) |
| O=S1(=O)C=C(Sc2nnnn2-c2ccccc2)c2ccccc21 | -1% (active) |
| O=C(CCC(=O)N1CC2CCCN2c2ccccc21)NCc1ccccc1Cl (stereo unspecified) | 69% (inactive) |
| Cc1ccccc1-c1ccnc2c(-c3ccc(F)cc3)c(C)nn12 | -13% (active) |
| Cc1ccccc1NC(=O)c1c(NC(=O)C(C)Oc2cccc(Cl)c2)sc2c1CCCC2 (stereo unspecified) | 61% (inactive) |
| CCOC(=O)c1ccc(NC(=O)CN2C(=O)c3cccnc3Sc3ccccc32)cc1 | 66% (inactive) |
| CCCC(=O)Nc1ccc2c(C)cc(C)nc2n1 | 99% (inactive) |
| Cc1nc2nc(NCc3cccc(Cl)c3)[nH]n2c(=O)c1Cc1ccccc1 | 85% (inactive) |
| Cc1ccc2ccc3cc(C(=O)N4CCN(c5ccccc5)CC4)nc3c2[nH]1 | 128% (inactive) |
| CCN(C(=O)Cn1ncc2c(=O)oc3ccc(C)cc3c21)c1cc(OC)ccc1OC | 86% (inactive) |
| CC(C)(C)OC(=O)N1CCC(c2nnc(SCc3ccccc3Cl)o2)CC1 | -2% (active) |
| CCC(C(=O)NC1CCCCC1)n1c(SCc2cccc(F)c2)nc2ccncc21 (stereo unspecified) | 124% (inactive) |

| Compound | survival |
| --- | --- |
| Cc1ccccc1CNC(=O)c1ccc(Cn2c(SCc3ccccc3)nc3cccnc32)cc1 | -2% (active) |
| Cc1cc(C)c(C#N)c(N2CCN(c3cccc(C)c3C)CC2)n1 | 109% (inactive) |
| COc1ccc(-c2cc(C(F)(F)F)nc(NCCc3ccccc3)n2)cc1 | -2% (active) |
| CCOC(=O)c1cnc2c(C(F)(F)F)cccc2c1Nc1cccc(C(=O)OC)c1 | 26% (inactive) |
| CCc1ccc(OC(C)C(=O)N2CCC(c3nc4ccccc4s3)CC2)cc1 (stereo unspecified) | 35% (inactive) |
| CCCCCCn1c(/C=C/c2ccccc2)nc2ccccc21 | 0% (active) |
| CCc1nc2c(cnn2-c2ccccc2)c(=O)n1-c1ccc(Br)cc1 | 108% (inactive) |
| COc1ccc(C(=O)NC(c2ccc(Cl)cc2)c2cc(Cl)c3cccnc3c2O)cc1 (stereo unspecified) | 79% (inactive) |
| COc1ccc(-c2nc(Cn3c(SCc4cccc(Cl)c4)nc4ccncc43)c(C)o2)cc1 | 132% (inactive) |
| COc1cc(OC)c(NC(c2nnc(-c3ccccc3)o2)c2ccc(F)cc2Cl)cc1Cl (stereo unspecified) | 66% (inactive) |
| CCOC(=O)c1cc(-c2ccccc2)n(-c2cccc(C(=O)Nc3cccc(C(C)=O)c3)c2)c1C | 70% (inactive) |
| CC(=O)C1=C(c2cccc([N+](=O)[O-])c2)N(C(C)=O)n2c(nnc2-c2ccc(C)cc2)S1 | 85% (inactive) |
| COc1cc(CNCCSc2nnnn2C)ccc1OCc1c(F)cccc1Cl | 73% (inactive) |
| CCOc1ccc(CNC23CN4CN(CN(C4)C2)C3)cc1 | 99% (inactive) |
| Cc1cccc(-c2noc(-c3ccc(N4CCCC4)c([N+](=O)[O-])c3)n2)c1 | 81% (inactive) |
| O=c1c(NCCc2ccc(Cl)cc2)nccn1-c1ccccc1 | 14% (active) |
| Cc1ccc(Cl)cc1N1CCN(C(=O)C2CCN(Cc3nc(-c4cccc(Cl)c4)oc3C)CC2)CC1 | -4% (active) |
| Cc1ccc2oc(=O)c(-c3nc(-c4cccs4)no3)cc2c1 | 94% (inactive) |
| COc1ccc(-c2noc(C(C)NC(=O)c3ccco3)n2)cc1 (stereo unspecified) | 107% (inactive) |
| Cc1cccc(Cn2c(COc3ccc(Cl)cc3)nc3ccccc32)c1 | 61% (inactive) |
| COc1ccc(NC(=O)C2=C(C)Nc3ncnn3C2c2ccc[nH]2)cc1 (stereo unspecified) | 83% (inactive) |
| Cc1ccc(N2CCN(c3nc4ccc(C(=O)c5ccccc5)cc4n4cnnc34)CC2)c(C)c1 | 72% (inactive) |
| O=C(O)CCc1ccc(-c2ccccc2)n1Cc1ccco1 | 103% (inactive) |
| O=C(CN1C(=O)COc2ccc(S(=O)(=O)N3CCOCC3)cc21)N1CCN(c2ccccc2F)CC1 | 100% (inactive) |

| Compound | survival |
| --- | --- |
| COc1ccc(C2C(=O)N(C3CCC(C)CC3)CC(=O)N2C2CCCC2)cc1OC (stereo unspecified) | -4% (active) |
| CSc1cccc(NC(=O)N2CCN(c3cc(-c4noc(C)n4)ccc3C)CC2)c1 | 74% (inactive) |
| COc1ccccc1CNc1nc2ccc(C)cc2n2nnnc12 | -1% (active) |
| CC(=O)c1cc2c(cc1N/C(=N/S(=O)(=O)c1ccc(Cl)cc1)c1ccc(F)cc1)OCO2 | 80% (inactive) |
| Cc1ccc(SCc2nc(-c3ccc(C(=O)Nc4cc(C)ccc4C)cc3)oc2C)cc1 | 129% (inactive) |
| Cc1cccc(-c2nc3c4ccccc4nc(NCc4ccc(Cl)cc4)n3n2)c1 | 47% (inactive) |
| CC(C)CC(=O)n1nc(-c2ccco2)nc1NCc1ccc(Cl)cc1 | 83% (inactive) |
| O=C(CSc1nc2c([nH]c3ccccc32)c(=O)n1-c1cccc(Cl)c1)NCc1ccccc1 | 78% (inactive) |
| CCOc1ccccc1-c1noc(CSc2nnc(-c3ccccc3)n2-c2ccc(F)cc2)n1 | 117% (inactive) |
| CCc1ccc(NC(=O)CN(c2cc(C)cc(C)c2)S(=O)(=O)c2c(C)[nH]c(=O)[nH]c2=O)cc1 | 68% (inactive) |
| COC(=O)c1ccccc1NC(=O)Cn1c(=O)n(-c2cccc(OC)c2)c(=O)c2c(C)c(C(=O)N(C)C)sc21 | 121% (inactive) |
| CCn1cc(CCC(=O)NCc2ccccc2OC)c2ccccc21 | 76% (inactive) |
| N#CC(C#N)=C(N)/C(C#N)=C\c1ccc(-c2ccccc2)o1 | 129% (inactive) |
| CCC(Cc1ccccc1)NC(=O)Cn1ncc2c3ccccc3n(Cc3ccccc3)c2c1=O (stereo unspecified) | 80% (inactive) |
| Cc1ccc(C(=O)Nc2c(C)nc3ccccn3c2=O)cc1 | 88% (inactive) |
| CCCOc1ccc(CN2C(=O)C(=O)c3cccc(C)c32)cc1 | 38% (inactive) |
| CCOC(=O)c1ccc(NC(=O)CSc2cn(CC(=O)N3CCCC3)c3ccccc23)cc1 | 89% (inactive) |
| Fc1ccc(-c2nc(-c3cccs3)c(-c3cccs3)[nH]2)cc1 | 79% (inactive) |
| CC(=O)c1cc(-c2ccccc2)n(CCC(=O)Nc2ccc(C)cc2C)c1C | 85% (inactive) |
| CCN(c1ccccc1)S(C)(=O)=O | 101% (inactive) |
| COCC(C)NC(=O)C1=CC(c2ccc3c(c2)OCO3)=NS(=O)(=O)N1C (stereo unspecified) | 103% (inactive) |
| CCc1ccc2oc(-c3cc(NC(=O)c4cccs4)ccc3Cl)nc2c1 | 12% (inactive) |
| CCN(CC)C(=O)CSc1nc2ccccc2c(=O)n1CC | 107% (inactive) |
| Cc1ccc(C)c(CSc2nnc(C)n3c2cc2sccc23)c1 | 65% (inactive) |
